# Test results: PubChem BioAssay
# The source made the active and inactive calls. Unless noted, how the calls were made is not given here.
# How the values were obtained:
# [1] = HepG2 liver cancer cell viability effects, profiling panel, resazurin fluorescence, 24 h, PK04 Diversity Set (AID 1172); conditions: higher = more signal; further: test concentration not given here
# [2] = basal S. cerevisiae growth modulation, no modifier, primary screen, OD600, strain BY4716, 24 h, basal condition (AID 1173); conditions: OD600, 24 h, higher = more signal, called active from +8 up or from −8 down
# [3] = MM1S myeloma cell viability, profiling panel, resazurin fluorescence, basal, 24 h, PK04 Diversity Set (AID 1174); conditions: higher = more signal, called active from +8 up or from −8 down;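 further: MM1S multiple myeloma cell line; test concentration not given here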
# [4] = target: Dihydroorotate dehydrogenase (quinone), mitochondrial (Plasmodium falciparum (isolate 3D7)) (UniProt Q08210); assay: PfDHODH enzyme inhibitors, primary screen, biochemical, C-terminal His tag, absorbance 600 nm (AID 1175); conditions: DCIP absorbance 600 nm, higher = more signal, called active from +8 up or from −8 down;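 further: recombinant parasite enzyme with a five histidine tag at its C terminus; test concentration not given here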
# Dihydroorotate dehydrogenase (quinone), mitochondrial (Plasmodium falciparum (isolate 3D7)), sequence (Q08210 whole entry, looked up): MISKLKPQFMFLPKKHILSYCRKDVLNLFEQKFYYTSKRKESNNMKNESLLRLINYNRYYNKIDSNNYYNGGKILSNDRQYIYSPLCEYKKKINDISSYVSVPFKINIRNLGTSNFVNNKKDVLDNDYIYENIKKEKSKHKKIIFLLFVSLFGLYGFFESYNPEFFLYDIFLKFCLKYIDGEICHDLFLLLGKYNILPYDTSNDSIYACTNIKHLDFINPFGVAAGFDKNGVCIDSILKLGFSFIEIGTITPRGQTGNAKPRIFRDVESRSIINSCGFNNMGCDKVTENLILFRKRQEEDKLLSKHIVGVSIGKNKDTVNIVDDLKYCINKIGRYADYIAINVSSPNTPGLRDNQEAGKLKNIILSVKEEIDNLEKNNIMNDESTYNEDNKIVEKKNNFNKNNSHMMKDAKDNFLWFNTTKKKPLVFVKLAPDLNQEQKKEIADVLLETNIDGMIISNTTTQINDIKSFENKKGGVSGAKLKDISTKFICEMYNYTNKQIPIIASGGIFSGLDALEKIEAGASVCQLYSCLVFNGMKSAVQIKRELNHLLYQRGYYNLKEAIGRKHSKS
# [5] = P. aeruginosa biofilm formation inhibitors, primary screen, strain PAO1, LB-PBS medium, absorbance 600 nm (AID 1176); further: test concentration not given here; conditions: P. aeruginosa PAO1 growth/biofilm, A600, 12 h; higher = more signal
# [6] = S. cerevisiae RM11-1a growth modifiers, primary screen, strain RM11-1a, OD600, basal, 24 h (AID 1177); conditions: OD600, 24 h, higher = more signal, called active from +8 up or from −8 down;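 further: cultures grown under basal conditions with no added stressor; test concentration not given here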
# [7] = E. coli acrAB mutant growth effects, primary screen, E. coli filamentation inducers, strain DRC39, OD650, 24 h (AID 1178); conditions: higher = more signal, called active from +8 up or from −8 down;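 further: growth measured as culture turbidity by optical density at 650 nm; test concentration not given here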
# [8] = E. coli acrAB mutant growth effects, primary screen, E. coli filamentation inducers, strain DRC39, OD650, 48 h (AID 1179);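 further: screen aims at cell division blockers that make cells filament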; conditions: E. coli DRC39 delta-acrAB growth, higher = more signal, called active from +8 up or from −8 down
# [9] = RPMI8226 myeloma cell viability, profiling panel, resazurin fluorescence, basal, 24 h, PK04 Diversity Set (AID 1180); conditions: higher = more signal;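 further: RPMI8826 multiple myeloma cell line at 5000 cells per well; test concentration not given here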
# [10] = target: E3 ubiquitin-protein ligase XIAP (Homo sapiens) (UniProt P98170); assay: XIAP binders, primary screen, biophysical, small-molecule microarray, fluorescence 635 nm (AID 1181); conditions: small-molecule microarray binding, higher = more signal;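 further: score merges 667 nm emission and signal to noise over triplicate slides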
# E3 ubiquitin-protein ligase XIAP (Homo sapiens), sequence (P98170 whole entry, looked up): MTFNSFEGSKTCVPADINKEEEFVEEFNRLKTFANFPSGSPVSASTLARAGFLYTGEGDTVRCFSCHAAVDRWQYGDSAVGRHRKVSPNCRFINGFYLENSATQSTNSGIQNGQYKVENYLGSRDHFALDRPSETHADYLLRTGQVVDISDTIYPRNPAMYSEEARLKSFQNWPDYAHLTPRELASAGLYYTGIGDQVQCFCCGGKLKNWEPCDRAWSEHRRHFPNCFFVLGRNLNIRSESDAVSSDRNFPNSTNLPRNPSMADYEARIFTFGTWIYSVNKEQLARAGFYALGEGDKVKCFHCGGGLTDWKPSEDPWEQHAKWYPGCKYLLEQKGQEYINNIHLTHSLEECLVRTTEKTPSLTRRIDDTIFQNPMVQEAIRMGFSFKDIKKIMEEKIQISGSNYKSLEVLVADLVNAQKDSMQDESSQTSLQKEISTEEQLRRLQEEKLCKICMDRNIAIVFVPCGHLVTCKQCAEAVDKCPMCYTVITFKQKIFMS
Structure (SMILES),z-score [1],z-score [2],z-score [3],composite z-score [4],z-score [5],z-score [6],z-score [7],z-score [8],z-score [9],composite z-score [10]
CC(C)C[C@H]1NC(=O)[C@H](C)NC(=O)[C@@]23C(=O)N[C@@H](Cc4ccccc4)C2[C@H](C)[C@@]2(C)O[C@H]2C3/C=C/C/C=C\CNC1=O (stereo not given in full),-0.594,-0.49 (inactive),0.0114 (inactive),-0.401 (inactive),0.413 (inactive),-0.837 (inactive),-0.599 (inactive),-0.555 (inactive),0.154,0.0822
CC(C)c1ccc(NN2C(C(O)c3ccccn3)C=CC3C(=O)N(c4ccccc4)C(=O)C32)cc1 (stereo not given),-0.981,-0.147 (inactive),-1.17 (inactive),1.87 (inactive),0.0895 (inactive),1.92 (inactive),0.235 (inactive),0.0644 (inactive),-0.698,-0.0559
COCCOC(=O)N1C(=O)[C@@]2(c3cc(C#CCCO)ccc31)[C@H](C(=O)NC[C@H](O)c1ccccc1)[C@H]1C(=O)O[C@H](c3ccccc3)[C@H](c3ccccc3)N1[C@@H]2c1ccccc1OCCO,0.446,0.446 (inactive),0.0837 (inactive),0.246 (inactive),1.12 (inactive),1.88 (inactive),0.136 (inactive),0.259 (inactive),-0.135,0.0593
COCCCNC(=O)[C@]1(Cc2ccccc2)N=C(c2ccc(OCCCO)cc2)O[C@@H]1c1ccccc1N=[N+]=[N-],0.0754,-1.75 (inactive),-2.61 (inactive),0.828 (inactive),-0.674 (inactive),-0.355 (inactive),1.27 (inactive),0.642 (inactive),-2.73,-0.02
CCOC(=O)C[C@H]1[C@H](OC(=O)c2ccc(C(=O)c3ccccc3)cc2)[C@@H](NC(=O)C2CCCCC2)c2cc(OCCCO)ccc2N1C(=O)Cc1ccc(OC)cc1,-0.531,-0.741 (inactive),-0.28 (inactive),-0.085 (inactive),-0.346 (inactive),-0.0363 (inactive),-0.29 (inactive),0.162 (inactive),-0.353,-0.141
O=C1O[C@H](c2ccccc2)[C@H](c2ccccc2)N2[C@H]1[C@@H](C(=O)N1CCCCCCC1)[C@]1(C(=O)Nc3ccccc31)[C@H]2c1ccc(O)cc1,-0.642,-0.147 (inactive),-2.64 (inactive),0.64 (inactive),0.995 (inactive),0.767 (inactive),-0.328 (inactive),-0.128 (inactive),-2.73,2.57
COCCOC(=O)N1C(=O)[C@@]2(c3cc(C#CCCO)ccc31)[C@H](c1ccc(OCCO)cc1)N1[C@H](c3ccccc3)[C@H](c3ccccc3)OC(=O)[C@H]1[C@@H]2C(=O)N1CCc2cc(OC)c(OC)cc2C1,-0.398,1.28 (inactive),-1.24 (inactive),-1.02 (inactive),1.64 (inactive),3.35 (inactive),0.154 (inactive),0.554 (inactive),0.908,-0.102
O=C1C2C=CC(C(O)c3cccc4ccccc34)N(Nc3ccccc3)C2C(=O)N1c1ccccc1 (stereo not given),0.451,-3.11 (inactive),0.0605 (inactive),0.651 (inactive),1.6 (inactive),-0.0805 (inactive),-0.148 (inactive),0.133 (inactive),-0.0011,0.197
COCCCNC(=O)[C@@]1(Cc2ccccc2)COC(c2ccc(OCCCO)cc2)=N1,0.515,-0.0995 (inactive),0.141 (inactive),0.45 (inactive),-0.499 (inactive),-0.031 (inactive),-0.13 (inactive),0.993 (inactive),1.22,-0.098
CCCN1C(=O)[C@@]2(Cc3ccccc3)N=C(c3ccc(OCCCO)cc3)O[C@H]2c2ccccc21,0.167,-2.03 (inactive),-1.66 (inactive),-0.319 (inactive),1.02 (inactive),0.673 (inactive),0.248 (inactive),-0.319 (inactive),-1.57,-0.206
COCCOC(=O)N1C(=O)[C@@]2(c3cc(C#CCNC(N)=O)ccc31)[C@H](c1ccc(OCCO)cc1)N1[C@H](c3ccccc3)[C@H](c3ccccc3)OC(=O)[C@H]1[C@@H]2C(=O)N1CCN(c2ncccn2)CC1,0.26,1.51 (inactive),-0.0528 (inactive),-0.239 (inactive),2.5 (inactive),2.05 (inactive),-0.157 (inactive),-0.327 (inactive),0.0246,0.1
